Experimental data taken from article PMC10812921, “Transcriptional Coactivator BOB1 (OBF1, OCA-B) Modulates the Specificity of DNA Recognition by the POU-Domain Factors OCT1 and OCT2 in a Monomeric Configuration”.

Assays:
POU1 (OCT1 POU domain) = POU1 (OCT1 POU domain) (human, UniProt P14859 260-458); assay: EMSA-SELEX-seq; no BOB1; 20 mM Tris-HCl pH 7.6, 140 mM NaCl, 10% glycerol, 0.5 mM EDTA, 0.05% Triton X-100, 0.1 mg/mL BSA, 0.1 mg/mL poly(dI-dC), 5 mM DTT, room temperature, 20 min; high values mean tight binding; conditions: protein: recombinant; dsDNA, one strand shown
In short: (§1)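 Binding preference is reported as the percentage of sequenced 8-mers that match a motif pattern. Tagged POU-domain proteins were made in E. coli BL21, purified under denaturing conditions and renatured. A 30 ng portion was combined with 300 ng of a PCR-amplified double-stranded random 35-nt library, with or without 28 ng coactivator protein, in 20 μL Tris–HCl pH 7.6 binding buffer for 20 min at RT. Complex bands were excised from native 6% PAGE, eluted and PCR-amplified over four rounds before Illumina sequencing.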

POU2 (OCT2 POU domain) = biological target: T1, POU2 (OCT2 POU domain) (human, UniProt P09086 175-386); assay: as above; conditions: protein: recombinant; dsDNA, one strand shown
T1 sequence: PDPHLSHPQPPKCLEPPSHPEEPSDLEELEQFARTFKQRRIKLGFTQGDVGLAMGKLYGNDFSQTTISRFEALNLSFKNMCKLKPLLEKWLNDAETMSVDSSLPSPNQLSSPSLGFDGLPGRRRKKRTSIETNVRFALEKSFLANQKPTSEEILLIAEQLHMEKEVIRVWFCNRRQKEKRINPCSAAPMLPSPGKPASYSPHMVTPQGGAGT
In short: as §1

[1] = biological target: T2, POU2 (OCT2 POU domain);BOB1 (OBF1, OCA-B) (human;human, UniProt P09086;Q16633 175-386;1-256, |); assay: EMSA-SELEX-seq; with BOB1 (ternary complex band); 20 mM Tris-HCl pH 7.6, 140 mM NaCl, 10% glycerol, 0.5 mM EDTA, 0.05% Triton X-100, 0.1 mg/mL BSA, 0.1 mg/mL poly(dI-dC), 5 mM DTT, room temperature, 20 min; high values mean tight binding; conditions: protein: recombinant;recombinant; copies: 1;1; dsDNA, one strand shown
T2 sequence 1: T1 sequence
T2 sequence 2: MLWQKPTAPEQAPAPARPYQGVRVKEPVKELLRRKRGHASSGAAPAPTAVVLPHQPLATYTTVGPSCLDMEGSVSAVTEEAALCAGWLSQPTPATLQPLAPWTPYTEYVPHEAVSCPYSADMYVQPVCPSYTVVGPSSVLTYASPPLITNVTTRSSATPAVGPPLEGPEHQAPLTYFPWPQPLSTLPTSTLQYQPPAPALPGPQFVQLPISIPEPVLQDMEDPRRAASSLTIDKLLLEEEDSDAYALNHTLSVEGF
In short: as §1

[2] = biological target: POU1 (OCT1 POU domain);BOB1 (OBF1, OCA-B) (human;human, UniProt P14859;Q16633 260-458;1-256, |); assay: as above; conditions: protein: recombinant;recombinant; copies: 1;1; dsDNA, one strand shown
In short: as §1

Sequence of POU1 (OCT1 POU domain) (P14859 260-458): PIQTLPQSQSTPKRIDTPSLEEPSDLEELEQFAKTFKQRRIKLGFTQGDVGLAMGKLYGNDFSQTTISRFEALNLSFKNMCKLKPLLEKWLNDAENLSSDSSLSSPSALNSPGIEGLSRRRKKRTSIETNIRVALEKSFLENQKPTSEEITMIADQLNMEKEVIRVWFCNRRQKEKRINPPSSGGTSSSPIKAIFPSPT

Sequence: ACCCTAAC
- binding signal (POU1 (OCT1 POU domain)): 0.0107 % of ANNNNAAN 8-mers
- binding signal (POU2 (OCT2 POU domain)): 0.0121 % of ANNNNAAN 8-mers
- binding signal [1]: 0.0157 % of ANNNNAAN 8-mers

Sequence: ACGCCAAG
- binding signal (POU1 (OCT1 POU domain)): 0.0145 % of ANNNNAAN 8-mers
- binding signal (POU2 (OCT2 POU domain)): 0.0167 % of ANNNNAAN 8-mers
- binding signal [1]: 0.014 % of ANNNNAAN 8-mers

Sequence: ACCGCAAG
- binding signal (POU1 (OCT1 POU domain)): 0.0114 % of ANNNNAAN 8-mers
- binding signal (POU2 (OCT2 POU domain)): 0.0127 % of ANNNNAAN 8-mers
- binding signal [2]: 0.0176 % of ANNNNAAN 8-mers

Sequence: ATGGGAAC
- binding signal (POU1 (OCT1 POU domain)): 0.0496 % of ANNNNAAN 8-mers
- binding signal (POU2 (OCT2 POU domain)): 0.0443 % of ANNNNAAN 8-mers
- binding signal [2]: 0.0488 % of ANNNNAAN 8-mers
- binding signal [1]: 0.0421 % of ANNNNAAN 8-mers

Sequence: ACTGCAAC
- binding signal (POU1 (OCT1 POU domain)): 0.0114 % of ANNNNAAN 8-mers
- binding signal (POU2 (OCT2 POU domain)): 0.0155 % of ANNNNAAN 8-mers
- binding signal [2]: 0.0199 % of ANNNNAAN 8-mers

Sequence: AACGCAAC
- binding signal (POU1 (OCT1 POU domain)): 0.013 % of ANNNNAAN 8-mers
- binding signal (POU2 (OCT2 POU domain)): 0.0201 % of ANNNNAAN 8-mers
- binding signal [1]: 0.0182 % of ANNNNAAN 8-mers

Sequence: ACCTCAAG
- binding signal (POU1 (OCT1 POU domain)): 0.0141 % of ANNNNAAN 8-mers
- binding signal (POU2 (OCT2 POU domain)): 0.0127 % of ANNNNAAN 8-mers
- binding signal [2]: 0.0156 % of ANNNNAAN 8-mers

Sequence: AGAATAAT
- binding signal (POU1 (OCT1 POU domain)): 0.203 % of ANNNNAAN 8-mers
- binding signal (POU2 (OCT2 POU domain)): 0.3 % of ANNNNAAN 8-mers
- binding signal [2]: 0.0948 % of ANNNNAAN 8-mers
- binding signal [1]: 0.122 % of ANNNNAAN 8-mers

Sequence: AAAAGAAC
- binding signal (POU1 (OCT1 POU domain)): 0.0351 % of ANNNNAAN 8-mers
- binding signal (POU2 (OCT2 POU domain)): 0.0443 % of ANNNNAAN 8-mers
- binding signal [2]: 0.0468 % of ANNNNAAN 8-mers
- binding signal [1]: 0.0338 % of ANNNNAAN 8-mers

Sequence: ACAGCAAC
- binding signal (POU1 (OCT1 POU domain)): 0.0153 % of ANNNNAAN 8-mers
- binding signal (POU2 (OCT2 POU domain)): 0.0155 % of ANNNNAAN 8-mers
- binding signal [2]: 0.014 % of ANNNNAAN 8-mers

Sequence: AGCTCAAC
- binding signal (POU2 (OCT2 POU domain)): 0.0132 % of ANNNNAAN 8-mers
- binding signal [2]: 0.0101 % of ANNNNAAN 8-mers
- binding signal [1]: 0.0231 % of ANNNNAAN 8-mers

Sequence: ATATGAAG
- binding signal (POU1 (OCT1 POU domain)): 0.0545 % of ANNNNAAN 8-mers
- binding signal (POU2 (OCT2 POU domain)): 0.0823 % of ANNNNAAN 8-mers
- binding signal [2]: 0.0691 % of ANNNNAAN 8-mers
- binding signal [1]: 0.0735 % of ANNNNAAN 8-mers

Sequence: AGGACAAA
- binding signal (POU1 (OCT1 POU domain)): 0.045 % of ANNNNAAN 8-mers
- binding signal (POU2 (OCT2 POU domain)): 0.046 % of ANNNNAAN 8-mers
- binding signal [2]: 0.0453 % of ANNNNAAN 8-mers
- binding signal [1]: 0.0371 % of ANNNNAAN 8-mers

Sequence: ACCGCAAC
- binding signal (POU1 (OCT1 POU domain)): 0.0114 % of ANNNNAAN 8-mers
- binding signal [1]: 0.0157 % of ANNNNAAN 8-mers

Sequence: AACCTAAC
- binding signal (POU1 (OCT1 POU domain)): 0.013 % of ANNNNAAN 8-mers
- binding signal [1]: 0.0132 % of ANNNNAAN 8-mers

Sequence: ACCCGAAC
- binding signal (POU1 (OCT1 POU domain)): 0.0111 % of ANNNNAAN 8-mers
- binding signal (POU2 (OCT2 POU domain)): 0.0109 % of ANNNNAAN 8-mers
- binding signal [1]: 0.0132 % of ANNNNAAN 8-mers

Sequence: ACCGTAAT
- binding signal (POU1 (OCT1 POU domain)): 0.0454 % of ANNNNAAN 8-mers
- binding signal (POU2 (OCT2 POU domain)): 0.0529 % of ANNNNAAN 8-mers
- binding signal [2]: 0.0332 % of ANNNNAAN 8-mers
- binding signal [1]: 0.0495 % of ANNNNAAN 8-mers

Sequence: ACCGGAAG
- binding signal (POU2 (OCT2 POU domain)): 0.0127 % of ANNNNAAN 8-mers
- binding signal [1]: 0.0124 % of ANNNNAAN 8-mers

Sequence: ACCGAAAC
- binding signal (POU1 (OCT1 POU domain)): 0.0107 % of ANNNNAAN 8-mers
- binding signal (POU2 (OCT2 POU domain)): 0.0132 % of ANNNNAAN 8-mers
- binding signal [2]: 0.0125 % of ANNNNAAN 8-mers

Sequence: ACCCCAAG
- binding signal (POU2 (OCT2 POU domain)): 0.0115 % of ANNNNAAN 8-mers
- binding signal [2]: 0.0105 % of ANNNNAAN 8-mers

Sequence: AGAAAAAT
- binding signal (POU1 (OCT1 POU domain)): 0.0946 % of ANNNNAAN 8-mers
- binding signal (POU2 (OCT2 POU domain)): 0.0886 % of ANNNNAAN 8-mers
- binding signal [2]: 0.0921 % of ANNNNAAN 8-mers
- binding signal [1]: 0.09 % of ANNNNAAN 8-mers

Sequence: ACCACAAC
- binding signal (POU1 (OCT1 POU domain)): 0.0107 % of ANNNNAAN 8-mers
- binding signal (POU2 (OCT2 POU domain)): 0.0132 % of ANNNNAAN 8-mers

Sequence: ACACCAAC
- binding signal (POU2 (OCT2 POU domain)): 0.0127 % of ANNNNAAN 8-mers
- binding signal [2]: 0.0113 % of ANNNNAAN 8-mers
- binding signal [1]: 0.0107 % of ANNNNAAN 8-mers

Sequence: ACCACAAG
- binding signal (POU1 (OCT1 POU domain)): 0.0114 % of ANNNNAAN 8-mers
- binding signal (POU2 (OCT2 POU domain)): 0.0178 % of ANNNNAAN 8-mers
- binding signal [2]: 0.0113 % of ANNNNAAN 8-mers

Sequence: AGCCAAAT
- binding signal (POU1 (OCT1 POU domain)): 0.0858 % of ANNNNAAN 8-mers
- binding signal (POU2 (OCT2 POU domain)): 0.0702 % of ANNNNAAN 8-mers
- binding signal [2]: 0.167 % of ANNNNAAN 8-mers
- binding signal [1]: 0.0892 % of ANNNNAAN 8-mers

Sequence: AGCACAAC
- binding signal (POU1 (OCT1 POU domain)): 0.0114 % of ANNNNAAN 8-mers
- binding signal (POU2 (OCT2 POU domain)): 0.0132 % of ANNNNAAN 8-mers
- binding signal [1]: 0.0124 % of ANNNNAAN 8-mers

Sequence: AGGTTAAT
- binding signal (POU1 (OCT1 POU domain)): 0.174 % of ANNNNAAN 8-mers
- binding signal (POU2 (OCT2 POU domain)): 0.216 % of ANNNNAAN 8-mers
- binding signal [2]: 0.0921 % of ANNNNAAN 8-mers
- binding signal [1]: 0.108 % of ANNNNAAN 8-mers

Sequence: ACGCCAAC
- binding signal (POU2 (OCT2 POU domain)): 0.0115 % of ANNNNAAN 8-mers
- binding signal [2]: 0.0121 % of ANNNNAAN 8-mers

Sequence: AGGAGAAG
- binding signal (POU1 (OCT1 POU domain)): 0.045 % of ANNNNAAN 8-mers
- binding signal (POU2 (OCT2 POU domain)): 0.0472 % of ANNNNAAN 8-mers
- binding signal [2]: 0.0507 % of ANNNNAAN 8-mers
- binding signal [1]: 0.0438 % of ANNNNAAN 8-mers

Sequence: AGAGTAAT
- binding signal (POU1 (OCT1 POU domain)): 0.0648 % of ANNNNAAN 8-mers
- binding signal (POU2 (OCT2 POU domain)): 0.0777 % of ANNNNAAN 8-mers
- binding signal [2]: 0.0499 % of ANNNNAAN 8-mers
- binding signal [1]: 0.0537 % of ANNNNAAN 8-mers

Sequence: AAGAAAAA
- binding signal (POU1 (OCT1 POU domain)): 0.0934 % of ANNNNAAN 8-mers
- binding signal (POU2 (OCT2 POU domain)): 0.0921 % of ANNNNAAN 8-mers
- binding signal [2]: 0.105 % of ANNNNAAN 8-mers
- binding signal [1]: 0.0669 % of ANNNNAAN 8-mers
